High-throughput results deposited in PubChem BioAssay by Buhrlage Lab, Dana-Farber Cancer Institute and Novartis Institutes for BioMedical Research (Cambridge, Mass).
USP28 block – blocks human USP28 ubiquitin-rhodamine cleavage. Q96RU2. purified USP28, Ub-rhodamine cleavage fluorescence, 30 min. inhibition, % at 25 µM. hit rate 3% among 47,000
USP30 inh – inhibitors of human USP30 deubiquitinase; Q70CQ3; purified USP30, Ub-rhodamine cleavage fluorescence; inhibition, % at 25 µM; hit rate 5.3% among 47,000
OTUD3 inh – blocks human OTUD3 ubiquitin-rhodamine cleavage | Q5T2D3 | purified OTUD3, Ub-rhodamine fluorescence, 2 h | inhibition, % at 25 µM | hit rate 0.7% among 47,000 | AID 1645858
USP8 block – inhibitors of human USP8 deubiquitinase; P40818; purified USP8, Ub-rhodamine cleavage fluorescence, 30 min; inhibition, % at 20 µM; hit rate 4.2% among 47,000; AID 1645853
Target sequence (P40818 whole entry, looked up): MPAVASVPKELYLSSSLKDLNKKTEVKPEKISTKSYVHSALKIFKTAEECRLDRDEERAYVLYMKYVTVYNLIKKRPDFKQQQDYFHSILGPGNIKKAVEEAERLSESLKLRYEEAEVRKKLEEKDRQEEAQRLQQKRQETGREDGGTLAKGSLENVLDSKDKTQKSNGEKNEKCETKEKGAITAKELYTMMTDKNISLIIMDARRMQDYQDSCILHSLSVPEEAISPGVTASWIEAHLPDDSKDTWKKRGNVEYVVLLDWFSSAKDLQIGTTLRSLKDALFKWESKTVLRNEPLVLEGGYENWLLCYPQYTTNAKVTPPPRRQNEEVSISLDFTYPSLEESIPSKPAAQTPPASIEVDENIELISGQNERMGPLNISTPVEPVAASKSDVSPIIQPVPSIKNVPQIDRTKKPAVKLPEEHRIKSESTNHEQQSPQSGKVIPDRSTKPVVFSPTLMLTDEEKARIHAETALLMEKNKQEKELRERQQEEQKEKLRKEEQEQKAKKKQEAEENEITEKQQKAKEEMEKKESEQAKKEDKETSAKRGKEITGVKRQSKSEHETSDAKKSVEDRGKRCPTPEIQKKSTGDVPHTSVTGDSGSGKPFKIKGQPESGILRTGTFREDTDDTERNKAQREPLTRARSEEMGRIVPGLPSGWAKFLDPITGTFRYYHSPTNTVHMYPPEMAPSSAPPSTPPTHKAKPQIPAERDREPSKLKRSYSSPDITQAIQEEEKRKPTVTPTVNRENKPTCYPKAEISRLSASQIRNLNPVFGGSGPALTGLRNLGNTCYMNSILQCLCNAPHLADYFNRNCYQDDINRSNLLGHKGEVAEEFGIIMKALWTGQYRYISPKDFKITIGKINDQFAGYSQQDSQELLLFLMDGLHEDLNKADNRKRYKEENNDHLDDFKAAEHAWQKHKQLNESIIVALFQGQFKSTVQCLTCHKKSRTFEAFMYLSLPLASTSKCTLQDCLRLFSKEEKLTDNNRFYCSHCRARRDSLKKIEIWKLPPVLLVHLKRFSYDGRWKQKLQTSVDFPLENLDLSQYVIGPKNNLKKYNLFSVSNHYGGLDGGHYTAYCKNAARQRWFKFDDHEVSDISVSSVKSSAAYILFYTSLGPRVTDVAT
USP17 block – blocks human USP17 ubiquitin-rhodamine cleavage | A8MUK1 | purified USP17, Ub-rhodamine cleavage fluorescence, 3 h | inhibition, % at 50 µM | hit rate 6.5% among 47,000
The depositor's hits bear a star; . = not tested or not shown. Compounds with a hit are over-represented: about 13% of the library has one in this group of screens. Cut-off read from the data, not from the text of the source: active = inhibition above about 30%; inactive = the rest.

SMILES	USP28 block	USP30 inh	OTUD3 inh	USP8 block	USP17 block
COc1ccc(-c2c(NC(=O)C3COc4ccccc4O3)n[nH]c2C)cc1OC (configuration not stated)	32*	11	8	18	0
CC(=O)Nc1cc(-c2cccc(CO)c2)cn2c(-c3ccc(S(C)(=O)=O)cc3)cnc12	-23	-57	-15	-22	-11
COc1ccc(-n2ccc(=O)c(-c3nc(-c4ccccc4C)no3)n2)cc1	11	38*	12	34*	19
O=C(NC1CCCC1)c1ccc(Cn2c(=O)c3ccccc3n(Cc3ccc(F)cc3)c2=O)cc1	8	3	10	11	8
O=C(CCc1ccc2c(c1)CCO2)Nc1cccnc1	3	-1	-6	-1	-6
CCn1c(-c2nnc(SCC(=O)NCCc3nc4ccccc4[nH]3)o2)cc2ccccc21	.	.	4	4	92*
CC(C)(C)c1ccc(C(=O)Nc2ccc(Oc3cccnc3)nc2)cc1	53*	13	8	4	0
Cc1cccc(NC(=O)c2noc3c2CCCC3)n1	.	.	3	3	4
COc1cc2c(cc1OC)C1CC3=C(CCCN3)C(=O)N1CC2 (configuration not stated)	-111	-441	-90	-16	-83
Cc1ccc(C(O)Cn2cc(C(=O)Nc3ccccc3)nn2)cc1 (configuration not stated)	18	35*	9	21	25
CCc1nnc(NC(=O)c2nnn(-c3ccccc3Cl)c2C)s1	60*	37*	17	-8	11
Cc1nc(N2CCC(C)CC2)ncc1-c1cc(=O)[nH]c(N2CCCCC2)n1	-6	-3	-5	-3	-4
CC(C)c1ccc(-c2noc(SCC(=O)NCC3CCCO3)n2)cc1 (configuration not stated)	0	-21	-6	-35	-10
CCN1CCN(C(=O)CCCN(c2ccccc2)S(C)(=O)=O)CC1	22	35*	15	3	62*
COc1ccc(CCNC(=O)c2cc(C3CC3)nc3c2cnn3C(C)C)cc1	68*	-6	3	-8	16
COC(=O)c1ccccc1NC(=O)C1CCCN(c2nnc(-n3cccc3)s2)C1 (configuration not stated)	18	36*	28	40*	.
Cc1nc(-c2ccc(NC(=O)c3ccc(Cl)cc3)cc2)cs1	-6	5	0	1	0
O=C(Cc1ccc(-n2c(=O)[nH]c3ccsc3c2=O)cc1)N1CCC(Cc2ccccc2)CC1	37*	29	18	0	47*
Cc1nc(Nc2ccc(Cl)cn2)sc1C(=O)NC1CCCC1	3	7	12	31*	8
O=C(NCc1ccco1)c1cnn(-c2ccc(Cl)cc2)c1C(F)(F)F	-1	-13	11	-146	15
COc1ccc(CNC(=O)CNc2cc(C)nc3nc(-c4cccnc4)nn23)cc1	-10	31*	21	2	5
COc1ccccc1OCC(=O)Nc1ccc2c(c1)CCC(=O)N2Cc1ccccc1	15	54*	14	11	14
Cc1cccc(NC(=O)CCS(=O)(=O)c2ccc3c(c2)CC(=O)N3C)c1C	-25	-45	-13	-24	-27
O=C1/C(=C\c2ccc(O)cc2)CC/C1=C/c1ccc(O)cc1	-73	-166	-35	-10	-69
CCN(CCCNC(=O)c1cc2c(=O)n(C)c3ccccc3c2s1)c1cccc(C)c1	-9	-5	0	3	3
SMILES	USP28 block	USP30 inh	OTUD3 inh	USP8 block	USP17 block
O=C(Cn1cnc2ccccc2c1=O)c1c[nH]c2ccccc12	32*	44*	0	25	47*
O=C(Nc1ccccc1Cl)N1CCN(Cc2nnnn2-c2ccc(F)cc2)CC1	0	12	3	3	0
O=C(CCCn1c(=O)c2cc(Cl)ccc2n(CC(=O)Nc2cccc(F)c2)c1=O)NCc1ccco1	-9	12	-3	30*	0
Cc1ccc(Nc2nc(N3CCN(c4ccc(F)cc4)CC3)nc3c2cnn3C)cc1	10	31*	14	27	13
O=C1CN(C(=O)COC(=O)C(c2ccccc2)c2ccccc2)c2ccccc2N1	32*	-10	-5	11	12
COc1ccc(-n2ccnc(NCCc3ccccc3)c2=O)cc1	6	13	13	11	11
CCN(c1ccc(NC(=O)CN2C(=O)NC3(CCCCC3)C2=O)cc1)C(C)C	0	4	-1	4	0
